Only a selection was taken, and the strongest signals are over-represented in it overall.

What all share (assay): glycan array binding signal (z-score within array); higher = stronger binding
What all share (conditions): glycan notation: IUPAC condensed, linker removed

For assay [1], the target named is GlcNAc(b1-4)GlcNAc(b1-4)GlcNAc. Put shortly:
(§1)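 The binding signal is a Z-score computed within each array and averaged over linkers. Arrays of the same protein sequence at different concentrations or buffers were also averaged together. Data originate from 3228 arrays in the Consortium for Functional Glycomics database, kept only where the protein sequence was available.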

Assay [2] addresses Neu5Ac(a2-3)Gal(b1-3)GlcNAc(b1-2)Man(a1-3)[Neu5Ac(a2-3)Gal(b1-3)GlcNAc(b1-2)Man(a1-6)]Man(b1-4)GlcNAc(b1-4)GlcNAc. Put shortly: as §1
In assay [3] the target is Neu5Ac(a2-3)Gal(b1-3)GlcNAc(b1-3)Gal(b1-3)GlcNAc. Put shortly:
as §1

Assay [4] deals with Neu5Ac(a2-3)Gal(b1-3)GlcNAc(b1-3)GalNAc. Put shortly:
as §1

Assay [5] has as its target Neu5Ac(a2-3)Gal(b1-4)GlcNAc(b1-3)Gal. The method in brief: as §1
In assay [6] the target is Neu5Ac(a2-3)Gal(b1-4)GlcNAc(b1-3)Gal(b1-4)GlcNAc(b1-6)[Gal(b1-3)]GalNAc. The method in brief:
as §1

Assay [7] addresses Neu5Ac(a2-3)Gal(b1-4)GlcNAc6S. Put shortly: as §1
Assay [8] concerns the target Neu5Ac(a2-6)Gal. Put shortly: as §1
Assay [9] deals with Neu5Ac(a2-6)Gal(b1-4)GlcNAc(b1-2)Man(a1-3)[GlcNAc(b1-4)][Neu5Ac(a2-6)Gal(b1-4)GlcNAc(b1-2)Man(a1-6)]Man(b1-4)GlcNAc(b1-4)GlcNAc. The method in brief: as §1
The target of assay [10] is Neu5Ac(a2-6)Gal(b1-4)GlcNAc(b1-3)Gal(b1-4)[Fuc(a1-3)]GlcNAc(b1-3)Gal(b1-4)[Fuc(a1-3)]GlcNAc. The method in brief: as §1
The target of assay [11] is Neu5Ac(a2-6)GalNAc(b1-4)GlcNAc6S. The method in brief: as §1
The target of assay [12] is Neu5Ac(a2-8)Neu5Ac(a2-8)Neu5Ac(a2-3)Gal(b1-4)Glc. Put shortly:
as §1

The target of assay [13] is Neu5Gc(a2-3)Gal(b1-3)[Fuc(a1-4)]GlcNAc. Put shortly:
as §1

B1: MFG-E8 (Mus musculus), P21956 (protein)
chain: MQVSRVLAALCGMLLCASGLFAASGDFCDSSLCLNGGTCLTGQDNDIYCLCPEGFTGLVCNETERGPCSPNPCYNDAKCLVTLDTQRGDIFTEYICQCPVGYSGIHCETETNYYNLDGEYMFTTAVPNTAVPTPAPTPDLSNNLASRCSTQLGMEGGAIADSQISASSVYMGFMGLQRWGPELARLYRTGIVNAWTASNYDSKPWIQVNLLRKMRVSGVMTQGASRAGRAEYLKTFKVAYSLDGRKFEFIQDESGGDKEFLGNLDNNSLKVNMFNPTLEAQYIKLYPVSCHRGCTLRFELLGCELHGCSEPLGLKNNTIPDSQMSASSSYKTWNLRAFGWYPHLGRLDNQGKINAWTAQSNSAKEWLQVDLGTQRQVTGIITQGARDFGHIQYVASYKVAHSDDGVQWTVYEEQGSSKVFQGNLDNNSHKKNIFEKPFMARYVRVLPVSWHNRITLRLELLGC
B1: the “glycan array binding signal (z-score)” value was -0.582 in [1]; -0.096 in [2]; -1.04 in [3]; 0.592 in assay [4]; 0.469 in [5]; -0.309 in assay [6]. Further, the “glycan array binding signal (z-score)” value was -0.285 in [7]; 0.316 in assay [8]; 0.277 in [9]; -0.437 in assay [10]; 3.05 in [11]; -0.889 in assay [12]. For the same molecule, the “glycan array binding signal (z-score)” value in assay [13] came out at 2.55.
